This is an account of results in PubChem BioAssay (NCATS).

Results filed as inconclusive are left out. A call without a number means that no potency is given here. Active and inactive are the calls of the source. Calls come from the whole dose curve; as a rule, active = well fitted inhibition curve with a large enough effect; inconclusive = small, poorly fitted or top-dose-only effect; inactive = no such curve, though single readings can be large or run the other way.
Potency is the fitted concentration of half-maximal effect.

In this assay the test system is Zika virus NS2B-NS3 protease (linked construct). As to the kind of experiment: Primary screen NINDS Rhodamine qHTS for Zika virus inhibitors (AID 1347160). Note: nearly all actives have a fitted effect of over 55% in size. Conditions: purified NS2B-NS3 protease, Rhodamine110 substrate fluorescence; series mostly up to 33.1 µM. In a few lines:
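Kinetic fluorescence (Ex 480 nm, Em 540 nm) over 15 min with 1.5 microM Rhodamine110 peptide and 25 nM linked protease.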
On the technique in general: In qHTS, concentration-response curves come from the screen itself.
For `CC1(C)C(=O)CCC2(C)C1C(O)C=C1COC(=O)C12O` (stereo not given), the Potency result is “inactive”. Consider `COc1c2c(c(C)c3c1C(=O)OC3)OC1(C)CC(O)C34OC(OC)(CCC3(C)C1C2)OC4(C)CO` (stereo not given), for which the Potency result was “inactive”. `C[C@]12CC[C@@H]3c4ccc(O)cc4CC[C@H]3[C@@H]1C[C@@H](O[C@@H]1O[C@H](C(=O)O)[C@@H](O)[C@H](O)[C@H]1O)[C@@H]2O`: the Potency entry was “inactive”. Take `CC1(C)CC[C@]2(C(=O)O[C@@H]3O[C@H](CO)[C@@H](O)[C@H](O)[C@H]3O)CC[C@]3(C)C(=CCC4[C@@]5(C)C[C@@H](O)[C@H](O)[C@@](C)(CO)C5[C@H](O)C[C@]43C)C2[C@@H]1O` (stereo not given in full): the Potency entry was “inactive”.

For `C=C1[C@@H]2CC[C@@]3(C)[C@H](c4ccoc4)OC(=O)C[C@]13O[C@H]1CC(=O)C(C)(C)[C@H](C(O)C(=O)OC)[C@]12C` (stereo not given in full), the Potency entry is “inactive”. In the case of `CC1=CC(=O)C(=C(C)C)CC2C(C)(O)CCC12O` (stereo not given), the Potency entry is “inactive”. The result for `C=C1C(=O)OC[C@H]2C(C(=O)O)=CC3CC(C)(C)C[C@@]132` (stereo not given in full) reads “inactive”; that for `COc1cc(O)c(C(=O)O)c(CCc2ccccc2)c1`, 22.4 µM (active).

In the case of `COC(=O)[C@]1(Cc2ccc(O)c(CC=C(C)C)c2)OC(=O)C(O)=C1c1ccc(O)cc1`, the Potency result was “inactive”. With `CC(=O)Nc1cccc2c1c(Sc1ccc(Cl)cc1)c(C)n2CC(=O)O` the entry was “inactive”; with `C[C@@]1(C(=O)O)CCC[C@@]2(C)C3=CC[C@H]4C[C@@]3(CC[C@H]12)CC4(O)CO` (stereo not given in full), “inactive”; with `C=C1C(O)CCC2(C)CC3(OC)OC(=O)C(C)=C3CC12` (stereo not given), “inactive”.

Take `CC(O)C(=O)/C=C/C=C/C(=O)OC1C=C2COC(=O)C2(O)C2(C)CCCC(C)(C)C12` (stereo not given): the Potency entry was “inactive”.

Take `CC[C@H](NC(=O)c1c(O)c(-c2ccccc2)nc2ccccc12)c1ccccc1`: the Potency result is “inactive”. As for `O=C(N[C@@H]1CC[C@@H](c2cccc(F)c2F)CN(CC(F)(F)F)C1=O)N1CCC(n2c(=O)[nH]c3ncccc32)CC1`, the Potency result is “inactive”. Turning to `C=C1CCC2[C@](C)(CCC[C@]2(C)C(=O)O)[C@H]1CC/C(C)=C/C(=O)OC` (stereo not given in full), the Potency entry is “inactive”. Consider `COc1cc(/C=C/C(=O)OC[C@H]2O[C@@H](OC3CC(C)=C(C(=O)O)C(C)(C)C3)[C@H](O)[C@@H](O)[C@@H]2O)cc(OC)c1O` (stereo not given in full), for which the Potency entry was “inactive”. As to `CC1(C)CC[C@]2(C(=O)O[C@@H]3O[C@H](CO)[C@@H](O)[C@H](O)[C@H]3O)CC[C@]3(C)C(=CCC4[C@@]5(C)CC[C@H](O[C@@H]6O[C@H](C(=O)O)[C@@H](O)[C@H](O)[C@H]6OC6OC(CO)C(O)C(O)C6O)C(C)(C)C5CC[C@]43C)[C@@H]2C1` (stereo not given in full), the Potency entry is “inactive”. With `CC[C@@H](Nc1c(Nc2cccc(C(=O)N(C)C)c2O)c(=O)c1=O)c1ccc(C)o1` the entry was “inactive”; with `C[C@@H]1C[C@@H](O)[C@@]23CO[C@]2(CO)CCC[C@@H]3[C@@]12C[C@@H](c1ccoc1)OC2=O`, “inactive”; with `C=CCC/C=C/C#CCCCCCCCC[C@H]1C(=O)O[C@H](C)[C@@H]1O`, “inactive”. In the case of `NC1(c2ccc(NC(=O)c3ccnc(-c4cc(C(=O)O)ccn4)c3)cc2)CC1`, the Potency result was “inactive”. In the case of `CC1(C)C=Cc2c(ccc3c2[N+]([O-])=C2C3(O)CC34NC(=O)C5(CCCN5C3=O)CC4C2(C)C)O1` (stereo not given), the Potency result is “inactive”. Take `O=C(O)C[C@H]1CCC(=O)[C@@H]1C/C=C\CCO`: the Potency entry was “inactive”. Take `CC/C=C\CC1C(CC(=O)O)CCC1OC1OC(CO)C(O)C(O)C1O` (stereo not given): the Potency result is “inactive”. Regarding `O=C(O)Cn1nnc(-c2ccc(CN(CCCCOc3ccc(CN4CCCC4)cc3)CCc3ccccc3)cc2)n1`, the Potency result is “inactive”. Regarding `CCCc1[nH]nc2c1C(c1cc(Cl)cc(Cl)c1O)C(C#N)=C(N)O2` (stereo not given), the Potency entry is “inactive”. Consider `COC(=O)[C@H](c1ccccc1Cl)N1CCC2SC(=O)C=C2C1` (stereo not given in full), for which the Potency entry is “inactive”.

For `CC1CCC2C(C)(C)C(O)C(O)CC2(C)C12Cc1c(O)cc(CO)c(C=O)c1O2` (stereo not given), the Potency result was “inactive”.

Turning to `CC1=CC2=C(C)C(=O)C(C)(O)C(O)C2CO1` (stereo not given), the Potency entry was “inactive”. In the case of `CC(=O)O[C@@H]1C=C2[C@H](CC[C@@]3(C)[C@@]2(O)CC[C@H]2Cc4c([nH]c5ccccc45)[C@@]23C)O[C@@H]1C(C)(C)O`, the Potency result is “inactive”. As for `C=C(C)[C@@H]1CC[C@]2(C)CC[C@]3(C)C(CCC4[C@@]5(C)CC[C@H](O)C(C)(C)C5CC[C@]43C)C12` (stereo not given in full), the Potency result is “inactive”.

Consider `CC(=O)OC/C(=C/C(=O)O)CC[C@@H]1C(C)=CC(=O)[C@@H]2C(C)(C)CCC[C@@]12C`, for which the Potency result was “inactive”.

Take `Cc1ncc([N+](=O)[O-])n1C[C@H](O)CN1CCOCC1`: the Potency result is “inactive”. Consider `COc1ccc(OC)c(C2C(C#N)=C(N)Oc3n[nH]c(-c4ccc5ccccc5c4)c32)c1` (stereo not given), for which the Potency entry was “inactive”.
